PubChem BioAssay AID1117319 (Southern Research Institute, 2015)
Several values for one entry are separate records, joined by “and”; a condition that tells them apart may be missing. Equal entries are not always repeated. Hit rate of the full screen: of about 260,000 compounds, about 1,500 (0.58%) were called active. Another 5% or so got no clear call; they are omitted. These entries were drawn from the full list. Potency and affinity values are given separately. Unmarked numbers belong to inactive results.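 The calls were made as follows: active = inhibition above a set limit at one or more doses, reproduced on every date tested; inconclusive = results disagree between test dates, or hit never tested in dose response; inactive = the rest.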

Each compound was assayed against Virion infectivity factor (Human immunodeficiency virus type 1 group M subtype B (isolate BH10)) + Virion infectivity factor (Human immunodeficiency virus type 1 group M subtype B (isolate BRU/LAI)) + Virion infectivity factor (Human immunodeficiency virus type 1 group M subtype B (isolate PCV12)) + Virion infectivity factor (Human immunodeficiency virus type 1 group M subtype B (isolate HXB2)) + DNA dC->dU-editing enzyme APOBEC-3G (Homo sapiens) (UniProt P69720+P69721+P69722+P69723+Q9HC16) (assay: inhibitors of Vif binding to APOBEC3G peptide, primary screen, biochemical, TR-FRET, GST-Vif 1-94, biotin-A3G peptide, dose response retest (AID 1117319;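 also: Vif residues 1-94 fused to GST binding biotinylated APOBEC3G peptide 110-148; 0% = full assay without inhibitor and 100% = GST in place of GST-Vif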)). Details: active compounds read high.
`CCNc1nc(NCC)nc(SCC(C)=O)n1` showed an inhibition of 1.47%.
In the case of `O=C(CCc1c[nH]c2ccccc12)NCc1ccco1`, the inhibition is reported as 14.9%.
In the case of `O=C(NCc1ccccc1F)c1ccc(S(=O)(=O)NCc2ccco2)cc1`, the inhibition is reported as 1.91%.
In the case of `O=C(Cc1c[nH]c2ccccc12)NCc1ccco1`, the inhibition is reported as -2.84%.
In the case of `NS(=O)(=O)c1ccc(CNC(=O)c2ccc(S(=O)(=O)NCc3ccco3)cc2)cc1`, the inhibition is reported as -7.37%.
With `O=C(NCCc1ccccc1)c1nc2ncccn2n1` the inhibition was 8.66%.
`COc1ccc(NC(=O)CCNS(=O)(=O)c2cccc3nonc23)cc1Cl` was tested, and the inhibition was 7.84%.
Work on `COc1ccc(/C=C(/CC(=O)NCc2ccc(Cl)cc2)c2nc3ccccc3s2)cc1` yielded an inhibition of 2.71%.
Compound `COc1ccccc1/C=C(/CC(=O)NCc1ccc(F)cc1)c1nc2ccccc2s1` has an inhibition of -7%.
With `COc1ccc(Cl)cc1C(=O)Nc1ccccc1N1CCN(C)CC1` the inhibition was 1.41%.
With `COC(=O)/C(=C/c1ccco1)NC(=O)c1ccccc1` the inhibition was 11.2%.
In the case of `O=C(Nc1ccc(C(=O)O)cc1)/C(=C\c1ccco1)NC(=O)c1ccccc1`, the inhibition is reported as 26.2%.
`Fc1ccc(-c2cc(C(F)(F)F)nc(-n3cccn3)n2)cc1` was tested, and the inhibition was 21.7%.
For `CCc1ccc2[nH]c(=O)c(C(c3nnnn3CCOC)N3CCN(c4ccccc4)CC3)cc2c1` (centres undefined), the inhibition was 9.41% and 22.6%.
With `CCc1ccc2[nH]c(=O)c(C(c3nnnn3CCOC)N3CCN(c4ccc(F)cc4)CC3)cc2c1` (centres undefined) the inhibition was 9.01% and 16.1%.
`Cc1ccc(SCC(=O)NNC(=O)CCS(=O)(=O)c2ccc(C)cc2)cc1` showed an inhibition of -4.89%.
Work on `CCCNC(=O)c1ccccc1C(=O)NCCC` yielded an inhibition of -3.84%.
`CCOCCCNC(=O)c1ccccc1Br` showed an inhibition of 79.3%.
Work on `Cc1nn(-c2ccccc2)c(C)c1C1C(C#N)=C(N)Oc2n[nH]c(C)c21` (centres undefined) yielded an inhibition of -0.66%.
Work on `CCCCC(=O)Nc1cccc(-c2csc(-c3ccccc3)n2)c1` yielded an inhibition of -12.6%.
For `O/N=C1\CC(O)Cc2nonc21` (centres undefined), the inhibition was -4.67%.
In the case of `CCCC(c1nnnn1CC(=O)OCC)N(Cc1cc2ccc(C)cc2[nH]c1=O)C1CCCC1` (centres undefined), the inhibition is reported as 4.45% and 9.64%.
Work on `CCCC(c1nnnn1CC(=O)OCC)N(Cc1cc2c(C)cc(C)cc2[nH]c1=O)C1CCCC1` (centres undefined) yielded an inhibition of 68.5%.
Compound `O=C(Nc1ncn[nH]1)c1ccccc1O` has an inhibition of -9.78%.
For `COc1ccc(N2C(=O)C3C4C=CC(C4)C3C2=O)c(OC)c1` (centres undefined), the inhibition was 1.91%.
`COc1ccc(NC(=O)CN2CCN(c3ccccc3F)CC2)cc1` showed an inhibition of 8.91%.
For `COC(=O)c1ccc(CN(C(=O)N2CCN(C)CC2)S(=O)(=O)c2ccc(C)cc2)cc1`, the inhibition was 2.32%.
With `O=C(CSc1nc(-c2ccco2)cc(C(F)(F)F)n1)N1CCCc2ccccc21` the inhibition was -15.3% and -9.35%.
With `CN1CCN(C(=O)CSc2nc(-c3ccco3)cc(C(F)(F)F)n2)CC1` the inhibition was -4.57%.
Work on `O=C(Nc1ccc(F)cc1)C(=O)C1C(=O)Nc2ccccc21` (centres undefined) yielded an inhibition of -6.37%.
With `Cc1ccc(NC(=O)C(=O)NCc2ccc(/C=N/NC(=O)c3c(C)nc4cc(C)ccn34)o2)cc1` the inhibition was 19.2%.
`Cc1ccc(NC(=O)C(=O)NCc2ccc(/C=C(/C#N)C(=O)NCc3cccnc3)o2)cc1` gave an inhibition of 7.86%.
With `Cc1ccc(NC(=O)C(=O)NCc2ccc(/C=N/NC(=O)c3c(C)nc4ccccn34)o2)cc1` the inhibition was 26.2%.
With `COC(=O)C1=C(O)/C(=C\c2ccc(OCC(=O)Nc3ccccc3)cc2)N=C1C` the inhibition was -9.89%.
Work on `CCOC(=O)c1ccc(NC(=O)C(=O)NCc2ccc(/C=C(/C#N)C(=O)NCCOC)o2)cc1` yielded an inhibition of -2.3%.
`CCOC(=O)C1=C(O)/C(=C\c2cccs2)N=C1C` was tested, and the inhibition was 15.1%.
With `O=C(NCc1ccc(/C=c2\sc3n(c2=O)CCN=3)o1)C(=O)Nc1ccccc1` the inhibition was -17%.
`CCOC(=O)C1=C(O)/C(=C\c2sccc2C)N=C1C` gave an inhibition of 0.95%.
`O=C(COC(=O)/C=C/c1cccc(Br)c1)NCCC1=CCCCC1` showed an inhibition of 12.4%.
With `Cc1cc(C(=O)N2CCN(c3ccccc3Cl)CC2)c(C)o1` the inhibition was 3.3%.
In the case of `C=CCNc1nc(-c2ccc(OC)cc2OC)cs1`, the inhibition is reported as -8.96%.
Work on `COc1cc(NC(=O)COc2ccc(Cl)cc2)ccc1NC(=O)C(C)C` yielded an inhibition of 1.28%.
`CCCSc1cc(N)cc([N+](=O)[O-])c1` showed an inhibition of -12.3%.
`CCN(CC)CCN(C(=O)CCS(=O)(=O)c1ccccc1)c1nc2cc(C)cc(C)c2s1` was tested, and the inhibition was 7.31%.
`O=C(CSc1ncn[nH]1)Nc1ccc2c(c1)CCC2` gave an inhibition of -3.75%.
`CCCOc1ccc(/C=N/NC(=S)Nc2ccccc2[N+](=O)[O-])c(O)c1` showed an inhibition of 5.31%.
Compound `N#Cc1ccc(/C=N/NC(=S)Nc2ccc(S(=O)(=O)N3CCOCC3)cc2)cc1` has an inhibition of 27.6%.
`O=[N+]([O-])c1cc(/C=N/NC(=S)Nc2ccccc2Cl)ccc1Cl` showed an inhibition of 8.67%.
For `O=S(=O)(c1ccc(NC(=S)N/N=C/c2ccc(N3CCOCC3)cc2)cc1)N1CCOCC1`, the inhibition was 0.51%.
Compound `CCOc1ccc(/C=N/NC(=O)C(OC)c2ccccc2)cc1` (centres undefined) has an inhibition of -8.04%.
`Cc1nnc(N(C)C(=O)c2cccnc2)s1` gave an inhibition of -3.79%.
With `COc1cc(C(=O)N/N=C/c2ccc(OC)c(CN3CCN(c4ccc(F)cc4)CC3)c2)ccc1O` the inhibition was -4.76%.
Work on `COc1ccc(/C=N/NC(=O)c2ccccc2O)cc1Cn1cc([N+](=O)[O-])cn1` yielded an inhibition of 22.8%.
In the case of `COc1ccc(/C=N/NC(=O)c2ccccc2)cc1CN1CCN(c2ccc(F)cc2)CC1`, the inhibition is reported as 1.7%.
Work on `COc1ccc(/C=N\NC(=O)c2cccc([N+](=O)[O-])c2)cc1Cn1cc([N+](=O)[O-])cn1` yielded an inhibition of 9.14%.
Compound `CC(=O)Oc1cc2c(cc1OC(C)=O)C(=O)CCCC2` has an inhibition of -3.59%.
`CCc1cccc2c(C(=O)CSc3nncn3C)c[nH]c12` showed an inhibition of 3.36%.
For `O=C(COC(=O)c1ccccn1)NCc1cccc(Cl)c1`, the inhibition was 11.7%.
With `CCC1CCCCN1C(=O)c1ccccc1OC1CCN(S(C)(=O)=O)CC1` (centres undefined) the inhibition was 6.69%.
`Cc1c(Cl)cc(C(C)C)c(O)c1CN1CCOCC1` showed an inhibition of -0.22%.
`Oc1c(CN2CCOCC2)cc(-c2ccccc2)cc1CN1CCOCC1` was tested, and the inhibition was 2.33%.
Compound `O=C(NCCCN1CCOCC1)c1csc2c1CCCC2` has an inhibition of -1.89%.
`CCOc1ccc(-c2cc(C(=O)NCCCN3CCOCC3)c3ccccc3n2)cc1` was tested, and the inhibition was -4.67%.
With `COc1ccc(C2NC(=O)NC(O)(C(F)(F)F)C2C(=O)c2ccccc2)cc1OC` (centres undefined) the inhibition was -3.65%.
For `O=C1NC(c2cn(-c3ccccc3)nc2-c2cccs2)C(C(=O)c2cccnc2)C(O)(C(F)(F)F)N1` (centres undefined), the inhibition was 1.08%.
For `CCC(Oc1ccccc1)C(=O)Nc1ccc(S(=O)(=O)N2CCOCC2)cc1` (centres undefined), the inhibition was 15.9%.
Compound `CCc1nc(SCC(=O)N2CCCC2)c2ccccc2n1` has an inhibition of 14.3%.
`CCOc1cc(C(=O)Nc2ccc(N3CCOCC3)cc2)cc(Br)c1OC` showed an inhibition of 12.9%.
With `Cc1ccc(S(=O)(=O)Nc2cc(C(F)(F)F)ccc2N2CCOCC2)cc1` the inhibition was 1.57%.
With `O=S(=O)(Nc1cc(C(F)(F)F)ccc1N1CCOCC1)c1ccccc1` the inhibition was 2.04%.
Work on `COc1ccc(NS(=O)(=O)c2cccc(C(=O)NCC3CCCO3)c2)cc1` (centres undefined) yielded an inhibition of 1.68%.
`COc1ccccc1N1CCN(CC(=O)Nc2cccc(F)c2)CC1` was tested, and the inhibition was -5.83%.
In the case of `O=C(CN1CCCC1)Nc1ccc2c(c1)CCC2`, the inhibition is reported as -3.44%.
With `O=C(CN1CCN(Cc2ccccc2)CC1)Nc1ccc2c(c1)CCC2` the inhibition was -3.36%.
In the case of `CC1CCN(CCNC(=O)c2ccc(NC(=O)C3CCCO3)cc2)CC1` (centres undefined), the inhibition is reported as 2.71%.
With `O=C(Nc1ccc2c(c1)CN(Cc1ccccc1O)CC2)C1CCCO1` (centres undefined) the inhibition was -4.54%.
In the case of `CCc1ccc(CC)c(S(=O)(=O)Nc2ccc(O)c(C(=O)O)c2)c1`, the inhibition is reported as -4.21%.
`O=C(O)c1ccc(NS(=O)(=O)c2cc(Cl)ccc2Cl)cc1O` gave an inhibition of 3.01%.
Compound `O=C(Nc1ccc(Br)cc1)C1CCN(C(=O)c2ccc(F)cc2)CC1` has an inhibition of -10.6%.
In the case of `CCOC(=O)c1cnc(SCC(=O)OCC(=O)N(CC)C2CCS(=O)(=O)C2)nc1N` (centres undefined), the inhibition is reported as 4.12%.
For `COc1cccc(NC(=O)CN(C)C(=O)/C=C/c2cn(Cc3ccccc3)nc2-c2cccnc2)c1`, the inhibition was -9.6%.
In the case of `O=C(Nc1ccc(F)cc1)C(c1ccccc1)N1CCN(S(=O)(=O)c2c(F)cccc2F)CC1` (centres undefined), the inhibition is reported as 22.6%.
Work on `Cc1ccc(S(=O)(=O)N2CCN(C(C(=O)Nc3ccc(F)cc3)c3ccccc3)CC2)cc1` (centres undefined) yielded an inhibition of 69.8%.
Work on `COC(=O)CCC(=O)OC1(C)C(=O)C=C2C=C(C3CC3)N(Cc3ccc(OC)cc3)C=C2C1=O` (centres undefined) yielded an inhibition of 31.5%.
In the case of `CC(C)OCCCN1C=C2C(=O)C(C)(OC(=O)CCc3ccccc3)C(=O)C=C2C=C1c1ccc(C#N)cc1` (centres undefined), the inhibition is reported as 12.3%.
For `COc1ccc(N2C=C3C(=O)C(C)(OC(=O)CCc4ccccc4)C(=O)C=C3C=C2c2ccc(C#N)cc2)cc1` (centres undefined), the inhibition was 11.3%.
`COC(=O)CCC(=O)OC1(C)C(=O)C=C2C=C(C3CC3)N(CCCOC(C)C)C=C2C1=O` (centres undefined) showed an inhibition of 20.5%.
`O=[N+]([O-])c1ccc2nc(SCc3ccccc3Cl)sc2c1` showed an inhibition of 2.57%.
For `CC(C)n1c(SCC(=O)N2c3ccccc3Sc3ccccc32)nc2c1c(=O)n(C)c(=O)n2C`, the inhibition was 1.71%.
